Screening results (PubChem BioAssay)
Compounds with a hit are over-represented: about 6% of the library has one in this group of screens.
DRD3 agonist = agonists of human D3 dopamine receptor; max activation, %; P35462; D3R DiscoveRx beta-arrestin cells, luminescence, 90 min; 0.58% of 410,000 active; AID 652048; in the data active means max activation above about 30%; further: 0% is about no effect
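Cells at 1500/well, incubated overnight, then treated with pinned compounds (dopamine as control) for 90 min at 37 degrees C. DiscoveRx reagent added for 30 - 60 minutes at room temperature; luminescence read.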
D1 PAM = potentiators of human D1 dopamine receptor. P21728. HEK293 TREx D1 cells, calcium flux, dopamine EC20 potentiation. potentiation, % at 10 µM. 0.036% of 360,000 active. AID 504651; in the data active means potentiation above about 30%; further: 0% is about no effect
Target sequence (P21728 whole entry, looked up): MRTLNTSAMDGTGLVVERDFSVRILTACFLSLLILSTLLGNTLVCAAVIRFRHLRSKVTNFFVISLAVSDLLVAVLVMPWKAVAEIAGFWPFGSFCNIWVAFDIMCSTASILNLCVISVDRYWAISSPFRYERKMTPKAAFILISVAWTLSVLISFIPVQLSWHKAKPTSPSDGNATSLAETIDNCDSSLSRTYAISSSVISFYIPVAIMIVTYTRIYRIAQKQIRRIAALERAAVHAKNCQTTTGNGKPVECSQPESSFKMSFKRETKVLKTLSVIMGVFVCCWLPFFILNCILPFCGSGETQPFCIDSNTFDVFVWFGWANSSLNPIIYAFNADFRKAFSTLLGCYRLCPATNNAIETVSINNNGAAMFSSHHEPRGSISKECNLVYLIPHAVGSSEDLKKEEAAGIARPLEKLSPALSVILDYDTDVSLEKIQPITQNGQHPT
Chronic BCR inh = inhibitors of chronic active B-cell receptor signaling; Potency, µM (titrated, usually from 46.1 µM), without a hit: top-dose activity change, negative = inhibition, actives largely listed as inhibitors; 0.05% of 340,000 active; ABC-DLBCL IkBa-CBG/CBR reporter, luminescence ratio, 4 h; active means well fitted inhibition curve with a large enough effect in the signal ratio, with a control signal flat, not every such curve was filed as active; inconclusive means small, poorly fitted or top-dose-only effect, or effect the other way, or a change in a side signal; the % refers to the signal ratio;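 further: potency means the concentration at half of the fitted maximal effect; plate controls were basal doxycycline-induced cells for no effect and cells given 10 µM MG132 for full effect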
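Compounds up to 46 uM were incubated four hours with TMD8 cells whose green CBG68 luciferase is fused to IkappaBalpha; red CBR luminescence normalised the signal, and concentration-effect curves were fitted to fusion, red and ratio data.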
DRD3 antagonist = blocks the human D3 dopamine receptor | 2.5% of 360,000 active | AID 652054 | max response, negative = inhibition, % | D3R cells, DiscoveRx beta-arrestin luminescence, antagonist mode; stronger effect = lower value | P35462; in the data active means max response below about -50%; inconclusive means no clear call, values can overlap the other calls; further: on the % scale 0 is the no-effect control and ±100 the full control effect
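Cells expressing the human receptor were seeded at 1500 cells/well, incubated overnight at 37 degrees C in 5% CO2, then exposed to library compounds with dopamine controls for 90 minutes at 37 degrees C before luminescent detection.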
D1 ag = agonists of human D1 dopamine receptor | P21728 | HEK293 T-REx D1 cells, calcium flux, agonist mode | activation, % at 2 µM | 1% of 360,000 active; in the data active means activation above about 30%; further: 0% is about no effect
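Tetracycline-induced HEK293 TREx D1 cells, force-coupled to calcium signalling, were dye-loaded with a no-wash calcium kit. Compound was pin-added after a 10 s baseline. Fluorescence was read kinetically at 1 cycle/s for 180 s, with calcium rises flagged as agonism.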
D1 antag = blocks dopamine activation of the human D1 receptor; activity change, negative = inhibition, % at 10 µM; HEK293 TREx D1 cells, calcium flux, dopamine EC80; stronger effect = lower value; 3.2% of 360,000 active; in the data active means activity change below about -30%; further: on the % scale 0 is the no-effect control and ±100 the full control effect
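Inducible Hek293 Trex D1 cells (tetracycline, overnight, 30 C). Calcium dye 30–90 min RT. Antagonist mode: EC80 dopamine added after 180 s compound read.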
An asterisk follows results filed as active; ? = inconclusive; · = no result shown.

SMILES | DRD3 agonist | D1 PAM | Chronic BCR inh | DRD3 antagonist | D1 ag | D1 antag
O=c1c2ccccc2c(-c2ccccc2)nn1-c1cc(Cl)ccc1[N+](=O)[O-] | -5 | 3 | -4% | -15 | 2 | 0
CCOC(=O)N1CCN(C(=O)CCn2c(=O)[nH]c3ccsc3c2=O)CC1 | 19 | -5 | 3% | 1 | 3 | 14
CCCCn1c2nc3ccccc3nc2c2c(=O)n(-c3ccccc3)cnc21 | -8 | -13 | -2% | -7 | 2 | 11
O=C1C(c2cc(=O)c3ccccc3[nH]2)=C(O)c2ccccc21 | 1 | -3 | ? | -12 | 2 | 10
COC(=O)[C@]12CCCCC=C1N(Cc1cccc3ccccc13)C(=O)[C@H](CC(=O)NCc1ccc(C)o1)C2 | -4 | · | · | -20 | · | ·
FC(F)(F)c1cccc(Nc2nc3nonc3nc2Nc2ccc(Cl)cc2)c1 | -11 | -5 | · | · | 51* | -48*
O=C(CNC(=O)c1ccc(Cl)cc1)OCc1cc(=O)n2nc(C3CCCCC3)sc2n1 | 1 | -4 | · | · | 7 | -6
CCn1c2ccccc2c2nnc(N3CCN(c4cccc(Cl)c4)CC3)nc21 | -12 | -3 | · | · | -1 | 2
OC(CNCc1ccco1)COc1ccccc1 (stereo not given) | -22 | -4 | 2% | -55* | 2 | -9
CCCOc1ccc(NC(=O)CC2C(=O)N(c3ccc(OC)cc3)C(=O)N2CCc2ccncc2)cc1 (stereo not given) | 1 | -2 | · | · | 1 | -42*
CCOC(=O)c1c(NC(C)=O)c2c3c(sc2n1Cc1nc(-c2cccc(Cl)c2)oc1C)CCCC3 | 0 | -5 | · | · | 0 | -37*
O=C(NCc1ccccc1F)C(=O)NCC(c1ccco1)S(=O)(=O)c1ccccc1 (stereo not given) | -20 | 1 | ? | · | 10 | ·
Cc1[nH]n2c(=O)c3c(nc2c1-c1ccc(Cl)cc1)CCC3 | -13 | 0 | 3% | -87* | -1 | 1
C#Cc1nc(Nc2cccc(Cl)c2)nc(NC2CCCC2)n1 | · | 0 | · | · | 2 | -20
CC(C)Cc1cc(C(=O)NCc2ccc(Cl)cc2)no1 | -21 | 0 | · | · | 1 | 5
O=C(Nc1ccc(-c2nc3ccccc3[nH]2)cc1)c1ccc(N2C(=O)CCC2=O)cc1 | -2 | -3 | 6% | 9 | 0 | -50*
O=c1c2cc(Cl)ccc2nc(-c2ccc(Cl)c(Cl)c2)n1O | 7 | -10 | ? | -6 | 88* | -45*
COc1ccc(OCc2cc(C(=O)N3CCC(c4ccccc4)CC3)no2)c(Cl)c1 | -4 | -5 | ? | 17 | 35* | -3
Cc1ccc(OCC(=O)N2CCc3ccccc3C2)c(C)c1 | -11 | -9 | -3% | -25 | 1 | -8
Cc1cccc(C)c1C(O)c1ncc(-c2cccc(F)c2)[nH]1 (stereo not given) | 2 | · | · | 0 | · | ·
CCN(CC)S(=O)(=O)c1ccc2c(c1)nc(CN(C)C(=O)Nc1ccc(C)c(Cl)c1)n2C | -20 | 1 | · | · | 0 | 12
COc1ccc(NC(=S)NC2CC3CCCC(C2)N3C2CC2)cc1 (stereo not given) | 2 | -8 | ? | 13 | 3 | -38*
CCOCCCNC(=O)C1CCC(CNS(=O)(=O)c2ccc(NC(C)=O)cc2)CC1 (stereo not given) | -6 | 0 | -2% | · | 1 | -1
COc1cc(Cl)c(C)cc1NC(=O)c1cnn(-c2ccc(C)cc2)c1-n1cccc1 | -11 | 1 | · | · | 0 | 7
O=C(Oc1coc(CSc2ncccn2)cc1=O)c1ccc(Br)o1 | 28 | -7 | ? | 14 | 2 | -11
SMILES | DRD3 agonist | D1 PAM | Chronic BCR inh | DRD3 antagonist | D1 ag | D1 antag
Cc1ccc(NC(=O)CSc2n[nH]c(N)n2)cc1S(=O)(=O)N1CCOCC1 | 3 | 0 | -16% | -6 | 0 | -64*
COc1ccc(-n2sc3c(c2=S)-c2cc(OC)ccc2NC3(C)C)cc1 | 4 | 7 | 7% | -11 | 2 | 7
COc1ccc(NS(=O)(=O)c2cccc(NC(=O)c3cnccn3)c2)cc1Br | 4 | -3 | -3% | -8 | 7 | -31*
Cc1ccc(-c2nn(-c3ccccc3)c3[nH]c(=O)c(CNCc4ccccc4)cc23)cc1 | -8 | 7 | 2% | -65* | -2 | 19
CC1(Oc2ccc(Cl)cc2)CCN(Cc2ccc(-c3ccccn3)cc2)C1 (stereo not given) | -9 | · | · | -121* | · | ·
O=C(NN1C(=O)NC2(CCCCC2)C1=O)c1ccc(-c2ccccc2Cl)o1 | -6 | -1 | 0% | -52* | 3 | 20
COC(=O)N1C2CCCCC2=NN(c2ccccc2)N1C(=O)OC (stereo not given) | -8 | · | · | -20 | · | ·
COc1ccc(NC(=O)C2(C)CCCN(C(C)=O)C2)cc1F (stereo not given) | 8 | · | · | -25 | · | ·
CC(C)CN1C2CCCC1CC(NC(=O)c1ccc([N+](=O)[O-])cc1)C2 (stereo not given) | -6 | -9 | -1% | -13 | 1 | -48*
O=C(Cc1c(F)c(F)c(F)c(F)c1F)Nc1nc(-c2ccccc2)cs1 | 28 | -12 | 10% | 2 | 36* | -2
COc1ccc(OC)c(S(=O)(=O)NCCc2sc(C)nc2C)c1 | -9 | -3 | · | · | 0 | -6
O=[N+]([O-])c1cccc(C(O)C23CN4CN(CN(C4)C2)C3)c1 (stereo not given) | -21 | 7 | -5% | -3 | 2 | 2
O=C(NCCc1nc2ccccc2n1Cc1ccccc1F)c1ccc(F)cc1 | -6 | -4 | · | · | 10 | -36*
COc1cccc(C(=O)O[C@H]2[C@H](C)NS(=O)(=O)[C@H]3C[C@@H]4C=C[C@]23O4)c1 | -2 | 0 | -3% | -1 | -3 | ·
COc1ccc(NC(=O)Nc2ccc([N+](=O)[O-])cc2)cn1 | -14 | -4 | 4% | ? | 35* | -52*
O=C(NC(=S)N(Cc1ccccc1)Cc1ccccc1)c1ccccc1F | -2 | -5 | 1% | -69* | 3 | -18
Cc1ccc(/C=N/NC(=O)Cc2ccc(O)cc2)s1 | -11 | 4 | ? | 0 | 3 | -33*
COC(=O)c1cc(O)cc(OC)c1C(=O)c1c(O)cc(C)cc1O | 30* | -7 | ? | 1 | 3 | 4
CN(C)c1cccc(-c2cc(Nc3ccc(C(C)(C)C)cc3)ncn2)c1 | 2 | · | · | -55* | · | ·
Cc1nc(-c2ccc(Cl)cc2)sc1CCNC(=O)Cc1ccc(F)cc1 | -9 | -4 | · | · | 12 | -1
CCOc1ccc(N(CC(=O)Nc2cccc(Cl)c2)S(=O)(=O)c2c(C)noc2C)cc1 | -1 | -6 | ? | -15 | 4 | -36*
Cn1c(-c2ccccc2)cnc1NCc1ccc(F)cc1 | -6 | -6 | -14% | 4 | 7 | -24
CC(Cc1cccs1)NC(=S)Nc1ccc(Cl)c(Cl)c1 (stereo not given) | -3 | -5 | ? | -4 | 11 | -24
